Experimental data from PubChem BioAssay.
Calls of active or inactive are those of the source.

What was measured:
[1] = tested on: XIP peptide (Xip251-270) binding; assay: XIP fragment 251-270 binding compounds – biochemical, small-molecule microarray, fluorescence 635/667 nm, 0.1 µg/mL protein, primary screen (AID 1182); details: fluorescent protein binding, 635 nm, higher = more signal, called active from +8 up or from −8 down
XIP peptide (Xip251-270) = assay: compounds binding XIP fragment 251-270 – biochemical, small-molecule microarray, fluorescence 635/667 nm, 0.5 µg/mL protein, primary screen (AID 1183); details: fluorescence 635 nm, higher = more signal
[2] = blood-stage malaria parasite viability loss – strain 3D7, DAPI fluorescence, 100 nL, primary screen (AID 1184);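 also: parasites grown inside human red blood cells in medium with human serum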; details: P. falciparum 3D7 growth, 3 d, higher = more signal
[3] = molecular target: Homeobox protein Hox-A13 (Mus musculus) (UniProt Q62424); assay: disruptors of Hoxa13 oligonucleotide interaction – biochemical, fluorescence polarization, labeled oligonucleotide, primary screen (AID 1185); details: Hoxa13:DNA binding, 15 min, higher = more signal, called active from +8 up or from −8 down
Sequence of Homeobox protein Hox-A13 (Mus musculus) (Q62424 whole entry, looked up): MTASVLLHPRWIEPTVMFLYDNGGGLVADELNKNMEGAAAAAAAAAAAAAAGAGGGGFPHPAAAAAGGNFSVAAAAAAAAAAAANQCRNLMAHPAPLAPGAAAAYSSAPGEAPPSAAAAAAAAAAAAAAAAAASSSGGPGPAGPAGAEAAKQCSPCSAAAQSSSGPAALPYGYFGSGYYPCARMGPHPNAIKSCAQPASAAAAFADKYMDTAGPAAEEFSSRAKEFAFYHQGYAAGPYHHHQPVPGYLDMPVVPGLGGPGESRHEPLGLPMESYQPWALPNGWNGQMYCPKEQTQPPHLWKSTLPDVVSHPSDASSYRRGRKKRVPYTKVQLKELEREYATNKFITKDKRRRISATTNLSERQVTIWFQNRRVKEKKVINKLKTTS

SMILES: CCOC(=O)NN=C1C[C@@H](O)[C@@H](O)[C@@H]2[C@@H]3C(=O)N([C@@H](C)c4ccccc4)C(=O)[C@@H]3CC[C@H]12
- composite z-score [1]: 0.0004 (inactive)
- composite z-score (XIP peptide (Xip251-270)): -0.0286
- z-score [2]: -0.125
- z-score [3]: -1.52 (inactive)

SMILES: CCOC(=O)NN=C1C[C@@H](O)[C@@H](O)[C@@H]2[C@@H]3C(=O)N([C@@H](C)c4ccccc4)C(=O)[C@@H]3CC[C@@H]12
- composite z-score [1]: -0.235 (inactive)
- composite z-score (XIP peptide (Xip251-270)): 0.519
- z-score [2]: 0.156
- z-score [3]: -1.84 (inactive)

SMILES: CCc1cc2c(nc1CC)CCN(CCC(C)=NO[C@@H](C)c1cn([C@H](CO)Cc3ccccc3)nn1)C2
- composite z-score [1]: 0.444 (inactive)
- composite z-score (XIP peptide (Xip251-270)): 0.704
- z-score [2]: -1.72
- z-score [3]: -6.65 (inactive)
